Inconclusive results are not listed. Active and inactive are the calls of the source. The calls were made as follows: active = hit-call score of the fitted dose curve at least 0.9, where 1 is the maximum; inconclusive = response in the unintended direction; inactive = score below 0.9.

In PubChem BioAssay (EPA / NIEHS) one finds outcome and AC50 data, which are given here for 37 molecules.

The nature of this test: ACEA_ER_80hr: ACEA Biosciences xCELLigence Real-Time Cell Analysis on Estrogen Receptor Agonism for Proliferation (AID 2282667). Particulars: T47D proliferation, impedance (xCELLigence), 80 h. In a few lines:
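Real-time impedance growth kinetics of human T-47D breast cells read 80 h after dosing, gain-of-signal fitted relative to DMSO. Compounds: 1:4 serial series, top final concentration 100 uM, n = 2.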
With `OC[C@H]1O[C@@H](O[C@H]2[C@H](O)[C@@H](O)[C@H](O)O[C@@H]2CO)[C@H](O)[C@@H](O)[C@H]1O`, the result was inactive.

As for `CC(=O)CCC=C(C)CCC=C(C)C`, the result was inactive.

In the case of `CCCCOCC(C)OCC(C)O` (configuration not stated), the molecule was called inactive.

In the case of `CC(C)(C)c1cccc(O)c1`, the result was inactive.

For `O=C(Nc1cccc(Cl)c1)OCC#CCCl`, the call was inactive.

Take `CCCCOC(=O)C(C)OC(=O)CCC` (configuration not stated): the molecule was called inactive.

On to `CCCCC/C=C\C=C\C(=O)OCC`, for which the result was inactive.

Consider `CCOC(=O)C(=O)OCC`, for which the molecule was called inactive.

For the molecule `CN1CCc2cccc3c2[C@H]1Cc1ccc(O)c(O)c1-3`, the outcome was inactive.

On to `CCCCCC(=O)O[C@]1(C(C)=O)CC[C@H]2[C@@H]3CCC4=CC(=O)CC[C@]4(C)[C@H]3CC[C@@]21C`, for which the AC50 is 5.01 nM (active).

Take `CCCCN(CCCC)CCCCCCN(CCCC)CCCC`: the call was inactive.

For `CC(=O)CC(=O)N(C)C`, the molecule was called inactive.

Turning to `c1ccc(Cc2ccccc2)cc1`, the outcome was inactive.

Take `CCCCCCCOC(C)=O`: the result was inactive.

Regarding `CCC(=O)OC/C=C(\C)CCC=C(C)C`, the AC50 was 91.6 nM (active).

As to `CC/C=C\C#N`, the molecule was classed as inactive.

For `C=CC(C)CCCC(C)(C)O` (configuration not stated), the molecule was classed as inactive.

On to `CC(O)CN` (configuration not stated), for which the call was inactive.

On to `NCCCOCCOCCOCCCN`, for which the half-maximal activity concentration (AC50) was 10200 nM (active).

On to `CCCCCCOc1ccc(O)cc1`, for which the outcome was inactive.

On to `C=COCC1CCC(COC=C)CC1` (configuration not stated), for which the outcome was inactive.

For `O=C(O)c1cc2ccccc2cc1O`, the molecule was called inactive.

`CCCCCC1CCC(=O)O1` (configuration not stated): the outcome was inactive.

As for `CCCC1CCOC(C)S1` (configuration not stated), the call was inactive.

On to `CCC(C)(CCCC(C)C)OC(C)=O` (configuration not stated), for which the molecule was called inactive.

For the molecule `COC(=O)c1ccc(C(=O)OC)cc1`, the outcome was inactive.

With `CC(=O)OC(C)(C)C1CC=C(C)CC1` (configuration not stated), the molecule was called inactive.

With `O=C1OCc2ccccc21`, the molecule was classed as inactive.

With `CCOC(=O)CC1(C)OCC(C)O1` (configuration not stated), the molecule was called inactive.

Take `CC1=CCC(C(C)C)=CC1`: the result was inactive.

On to `CN(C)c1ccc(C=O)cc1`, for which the result was inactive.

For the molecule `c1ccc(Sc2ccccc2)cc1`, the molecule was classed as inactive.

In the case of `O=S(=O)(O)CCCN1CCOCC1`, the molecule was classed as inactive.

`COc1ccccc1O`: the result was inactive.

Regarding `NC(=O)c1cccnc1`, the outcome was inactive.

`COc1ccc(OC)cc1`: the result was inactive.

For `C=C1CC[C@H]2O[C@]2(C)CC[C@@H]2[C@@H]1CC2(C)C`, the call was inactive.

In general, AC50 refers to the midpoint of the concentration-response curve, whichever way the signal moves.
